From article PMC4336329 (PLoS ONE, 2015) come the findings set out here.

In all, about 310,000 compounds went through this assay and about 14,000 (4.5%) showed an effect of 50% or more. Effects have a minus sign here. The full list was thinned out, with strong results kept by preference.
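Also: peak tail current of the secondary pulse compared with the same well before compound.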

The target in this assay is human ether-à-go-go-related gene (hERG) potassium channel (human, UniProt Q12809). As to the kind of experiment: primary screen, population patch clamp on CHO cells stably expressing hERG; higher = less effect of the substance.
Sequence of human ether-à-go-go-related gene (hERG) potassium channel (Q12809 whole entry, looked up): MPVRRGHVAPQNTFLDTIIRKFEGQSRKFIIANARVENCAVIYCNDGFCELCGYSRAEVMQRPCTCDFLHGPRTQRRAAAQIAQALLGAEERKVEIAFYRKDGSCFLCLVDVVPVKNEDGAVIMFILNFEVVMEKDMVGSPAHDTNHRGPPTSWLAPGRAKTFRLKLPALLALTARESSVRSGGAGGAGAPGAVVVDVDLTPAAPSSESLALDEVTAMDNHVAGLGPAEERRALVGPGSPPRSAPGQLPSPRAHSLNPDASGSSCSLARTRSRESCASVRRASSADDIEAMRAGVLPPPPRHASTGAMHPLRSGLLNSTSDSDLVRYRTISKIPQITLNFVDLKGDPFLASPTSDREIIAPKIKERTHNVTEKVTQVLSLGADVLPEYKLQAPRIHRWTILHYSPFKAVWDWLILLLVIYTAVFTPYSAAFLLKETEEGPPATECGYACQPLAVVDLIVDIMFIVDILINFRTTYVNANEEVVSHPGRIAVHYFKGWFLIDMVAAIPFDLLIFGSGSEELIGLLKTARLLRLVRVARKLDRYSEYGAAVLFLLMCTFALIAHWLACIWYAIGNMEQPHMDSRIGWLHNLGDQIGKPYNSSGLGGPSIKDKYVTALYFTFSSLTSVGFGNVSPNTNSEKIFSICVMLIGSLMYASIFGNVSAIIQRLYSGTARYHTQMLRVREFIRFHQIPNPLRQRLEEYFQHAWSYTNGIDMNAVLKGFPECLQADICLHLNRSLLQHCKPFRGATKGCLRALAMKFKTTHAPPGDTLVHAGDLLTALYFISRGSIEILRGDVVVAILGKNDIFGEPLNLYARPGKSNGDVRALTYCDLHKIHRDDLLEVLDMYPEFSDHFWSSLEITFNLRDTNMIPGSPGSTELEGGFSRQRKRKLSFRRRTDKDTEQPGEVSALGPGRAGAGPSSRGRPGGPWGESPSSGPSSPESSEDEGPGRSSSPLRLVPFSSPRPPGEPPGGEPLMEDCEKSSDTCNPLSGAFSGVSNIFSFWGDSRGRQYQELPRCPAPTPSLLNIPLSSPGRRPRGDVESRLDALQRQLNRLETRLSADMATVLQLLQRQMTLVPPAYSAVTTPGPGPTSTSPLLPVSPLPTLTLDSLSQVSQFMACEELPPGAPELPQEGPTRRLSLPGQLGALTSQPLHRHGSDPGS
As for `O=C(NC1C2CC3CC(C2)CC1C3)c1ccc(N2CCNCC2)c([N+](=O)[O-])c1` (stereo not shown), the “hERG current change (%, negative = inhibition) at 10uM” value is on record as -18%.
On to `COC(=O)CSc1nsc(SCC(=O)OC)c1C#N`, for which the “hERG current change (%, negative = inhibition) at 10uM” value is 5.34%.
In the case of `Cc1ccc2[nH]c(=O)c(CN(CCCN(C)C)C(=O)Nc3cccc(Cl)c3)cc2c1` it was -53.6%; in that of `C/C(CC(=O)NC1CCCCC1)=N\NC(=O)COc1ccc(C)cc1Br`, -22.8%.
Next, `COc1ccccc1N(C)S(=O)(=O)c1ccc(C(=O)OCC(=O)NCc2cccs2)cc1`: 5.35%; `C=CCCC(=O)Nc1nc(C)c(-c2csc(Nc3ccc(Cl)cc3)n2)s1`: 14.9%; `CCOc1ccc(C(=O)OC2CCCN(C)C2)cc1.Cl` (stereo not shown): -18.1%.
Consider `CCN(CC)CCNC(=O)c1cc(Sc2nnc(C)s2)nc2ccccc12`, for which the “hERG current change (%, negative = inhibition) at 10uM” value is -45.3%.
With `COc1cc(/C=N/N2CCN(c3ccccc3)CC2)cc(OC)c1OC(C)=O`, the “hERG current change (%, negative = inhibition) at 10uM” value is -39.4%.
`O=C(C[n+]1cc(-c2ccc(Cl)cc2)n2c1CCC2)N1c2ccccc2Sc2ccccc21.[Cl-]`: the “hERG current change (%, negative = inhibition) at 10uM” value was -22.1%.
As to `Cc1cccn2c(=O)c3cc(C#N)c(=N)n(CCCN4CCOCC4)c3nc12`, the “hERG current change (%, negative = inhibition) at 10uM” value is given as -80%.
As to `Cn1c(N)c(C(=O)COC(=O)/C=C/c2ccc(F)cc2)c(=O)n(C)c1=O`, the “hERG current change (%, negative = inhibition) at 10uM” value was -51.8%.
In the case of `O=C(Nc1cccnc1)c1c(O)c2c(n(Cc3ccccc3)c1=O)CCCC2`, the “hERG current change (%, negative = inhibition) at 10uM” value is reported as 2.61%.
Take `CC(=O)NN1C(=O)/C(=C/c2ccc(Br)o2)SC1=S`: the “hERG current change (%, negative = inhibition) at 10uM” value was determined as 2.1%.
For the compound `CCCCNC(=O)C1CCN(S(=O)(=O)c2ccc3c(c2)CC(C)N3C(=O)C2CC2)CC1` (stereo not shown), the “hERG current change (%, negative = inhibition) at 10uM” value is listed as 1.16%.
For the compound `O=C(c1ccc(OC2CCN(Cc3ccc(F)cc3)CC2)cc1)N1CCCC1`, the “hERG current change (%, negative = inhibition) at 10uM” value is given as -24%.
With `Cc1onc(-c2ccccc2)c1CNS(=O)(=O)c1cccc(Cl)c1`, the “hERG current change (%, negative = inhibition) at 10uM” value was -7.19%.
Regarding `CC(C)CN1CCCC(N2CCN(c3cccc(Cl)c3)CC2)C1` (stereo not shown), the “hERG current change (%, negative = inhibition) at 10uM” value was -21.5%.
Take `COc1ccc(CNC(=O)CCc2c(C)nc3cc(-c4ccccc4OC)nn3c2C)cc1`: the “hERG current change (%, negative = inhibition) at 10uM” value is -37.7%.
With `Cl.OC(CN1CC=C(/C=C/c2ccc(Br)cc2)CC1)c1ccccc1` (stereo not shown), the “hERG current change (%, negative = inhibition) at 10uM” value is given as -2.33%.
For `O=c1c2cc(NC(=S)NC3CCN(Cc4ccccc4)CC3)ccc2nc2n1CCCCC2`, the “hERG current change (%, negative = inhibition) at 10uM” value is -10.4%.
Regarding `COc1ccc(-c2c[n+]3c(n2-c2c(C)n(C)n(-c4ccccc4)c2=O)CCCCC3)cc1.[Br-]`, the “hERG current change (%, negative = inhibition) at 10uM” value was found to be 4.43%.
Turning to `CN(C)C=O.NS(=O)(=O)c1cccc(NC(=O)CSc2nc3nc(-c4cccs4)cc(C(F)(F)F)c3c(=O)[nH]2)c1`, the “hERG current change (%, negative = inhibition) at 10uM” value was 7.85%.
As to `CN1CCN(CP(=O)(N2CCOCC2)N2CCOCC2)CC1`, the “hERG current change (%, negative = inhibition) at 10uM” value is given as 1.13%.
On to `CC1CCCN(C(=O)CNC(=O)Cn2ccc3ccccc3c2=O)C1` (stereo not shown), for which the “hERG current change (%, negative = inhibition) at 10uM” value is -5.78%.
Turning to `Cc1ccc(-c2csc(NC(=O)c3ccno3)n2)cc1`, the “hERG current change (%, negative = inhibition) at 10uM” value came to 2.72%.
With `Fc1ccc(CNCc2ccc(Br)cc2)cc1`, the “hERG current change (%, negative = inhibition) at 10uM” value was found to be -28.5%.
In the case of `Br.CCCc1nnc2n1N=C(c1ccc([N+](=O)[O-])cc1)CS2` it was -38.6%; in that of `CCOC(=O)N1CCC(NS(=O)(=O)c2ccc(C#N)cc2)CC1`, -2.64%.
Next, `COc1ccc(S(=O)(=O)NCCc2cn3nc(C)c(C)nc3n2)cc1F`: 3.38%; `CN1CCN(c2ccc(NC(=O)c3ccc4ccccc4c3)cc2)CC1`: -66.1%; `COc1ccc(N2CCN(C(=O)C3CCCN3S(=O)(=O)c3cccc4nsnc34)CC2)cc1` (stereo not shown): -30.6%.
With `O=C(O)CCC(=O)N1CCN(c2nc(-c3ccccc3)c3ccccc3n2)CC1`, the “hERG current change (%, negative = inhibition) at 10uM” value is given as 13.7%.
In the case of `CN1CCN(c2ccccc2NC(=O)c2cccc([N+](=O)[O-])c2)CC1`, the “hERG current change (%, negative = inhibition) at 10uM” value was -80.1%.
As to `Cn1c2ccccc2c(=O)c2c(=O)n(C3CCCCC3)c(-c3ccco3)nc21`, the “hERG current change (%, negative = inhibition) at 10uM” value is -53.9%.
With `COc1ccc(OC)c(NC(=O)Cn2c(CCC(=O)O)ccc2-c2ccc(C)cc2)c1`, the “hERG current change (%, negative = inhibition) at 10uM” value worked out at -7.22%.
In the case of `CC1=C(C(=O)OCc2ccccc2)C(c2ccc(C#N)cc2)NC(=O)N1CCCC(=O)O` (stereo not shown) it was 10.9%; in that of `CCCc1cc(N2CCCC2)n2nc(C)c(-c3ccccc3)c2n1`, 8.36%; in that of `Cc1ccc(NC(=O)CSc2nc(=O)n(CCCN3CCOCC3)c3c2CCCC3)c(C)c1`, -36.7%.
On to `COC(=O)c1ccccc1NC(=O)C1CCCN(c2nnc(-n3cccc3)s2)C1` (stereo not shown), for which the “hERG current change (%, negative = inhibition) at 10uM” value is on record as -53%.
On to `Cc1cc(C)n2nc(C(=O)Nc3ccc4c(c3)OCO4)nc2n1`, for which the “hERG current change (%, negative = inhibition) at 10uM” value was -1.25%.
Turning to `FC(F)(F)c1cccc(N2CCN(Cc3ccoc3)CC2)c1`, the “hERG current change (%, negative = inhibition) at 10uM” value is given as -60.4%.
Regarding `CC1CCc2sc(C(=O)NCC(C)(C)N3CCOCC3)cc2C1` (stereo not shown), the “hERG current change (%, negative = inhibition) at 10uM” value is reported as -32.6%.
With `CCOC(=O)C(C)Sc1nc2ccccc2c(=O)n1CC` (stereo not shown), the “hERG current change (%, negative = inhibition) at 10uM” value is on record as -22.4%.
In the case of `CNC(=O)NC(=O)CN1C(=O)NC2(CCOc3ccccc32)C1=O` (stereo not shown), the “hERG current change (%, negative = inhibition) at 10uM” value was 18.9%.
Next, `COc1cc(SC)ccc1C(=O)NCCNC(=O)c1nonc1N`: -6.81%; `COc1ccc(C(=O)Nc2ccc(N3CCN(Cc4ccccc4)CC3)cc2)cc1`: -4.78%; `COc1ccc(-c2nc(SC(CC(=O)NCc3ccccc3)c3ccc(OC)c(OC)c3)n[nH]2)cc1` (stereo not shown): -0.421%.
Regarding `COC(=O)C1=C(C(=O)OC)SC2(S1)C(C(=O)OC)=C(C(=O)OC)SC1=C2c2cccc(C)c2NC1(C)C`, the “hERG current change (%, negative = inhibition) at 10uM” value is given as -51.6%.
As to `CCOc1ccccc1Cn1c(=O)oc2ccc(C)cc21`, the “hERG current change (%, negative = inhibition) at 10uM” value is on record as 11.1%.
As to `CCCCN(CCCC)CCCNC(=O)CN1C(=O)COc2ccc(S(=O)(=O)N3CCC(C)CC3)cc21`, the “hERG current change (%, negative = inhibition) at 10uM” value is reported as -74.8%.
On to `CN1CCN(c2ccc(S(=O)(=O)N3CCCCC3)cc2NC(=O)COc2ccc(F)cc2)CC1`, for which the “hERG current change (%, negative = inhibition) at 10uM” value is listed as -75.2%.
With `c1ccc2c(c1)c1ccccc1n1c(-c3ccc4c(c3)OCO4)nnc21`, the “hERG current change (%, negative = inhibition) at 10uM” value is on record as 3.9%.
Regarding `Cc1cc(OCc2cc(C(=O)NC3CCC3)no2)cc(C)c1Cl`, the “hERG current change (%, negative = inhibition) at 10uM” value is recorded as 3.82%.
Take `CC1C(=O)CC(c2ccc([N+](=O)[O-])cc2)NC1c1ccc([N+](=O)[O-])cc1.Cl` (stereo not shown): the “hERG current change (%, negative = inhibition) at 10uM” value was -69.7%.
Take `C/C(=N/Nc1nc(-c2ccccc2)cc(-c2ccc(F)cc2)n1)c1cccc(N)c1`: the “hERG current change (%, negative = inhibition) at 10uM” value is 3.2%.
Consider `CN(CCOc1ccc(F)cc1)Cc1ccccc1.O=C(O)C(=O)O`, for which the “hERG current change (%, negative = inhibition) at 10uM” value is given as -23.3%.
For `CCn1ccnc1CN(C)C(=O)C1CCC(=O)N(Cc2cccc(C(F)(F)F)c2)C1` (stereo not shown), the “hERG current change (%, negative = inhibition) at 10uM” value was -22.8%.
Next, `Cc1cc(C)c2nc(C)cc(Nc3ccc(C(=O)N(C)C)cc3)c2c1`: -28.1%; `CC(NC(=O)COC(=O)CCNC(=O)c1ccco1)C12CC3CC(CC(C3)C1)C2` (stereo not shown): 0.656%; `O=S(=O)(NCC(c1cccnc1)N1CCN(c2ccc(F)cc2)CC1)c1ccc(F)cc1` (stereo not shown): -69%.
For the compound `CCCC(O)(CCN1CCOCC1)c1ccc(Cl)cc1` (stereo not shown), the “hERG current change (%, negative = inhibition) at 10uM” value is 3.77%.
In the case of `CN1C(C(=O)NCc2ccc(OC(F)(F)F)cc2)CC2Cn3c(nc4cc5ccccc5cc43)C21` (stereo not shown), the “hERG current change (%, negative = inhibition) at 10uM” value is -69.4%.
In the case of `O=C(c1ccc(-c2ccc([N+](=O)[O-])cc2)o1)N1CCCCCCC1` it was -22.7%; in that of `CCCCCCCCNC(=O)c1ccc(C)cc1`, 10.9%.
Take `O=C(/C=C/c1ccccc1)NC(=S)Nc1ccc(CN2CCOCC2)cc1`: the “hERG current change (%, negative = inhibition) at 10uM” value is -18.9%.
In the case of `N#CC(=C1SC=CS1)c1nc(-c2ccccc2)cs1`, the “hERG current change (%, negative = inhibition) at 10uM” value was 9.47%.
`O=C(COC(=O)c1cccs1)Nc1cc(S(=O)(=O)N2CCOCC2)ccc1Cl`: the “hERG current change (%, negative = inhibition) at 10uM” value was found to be -35.5%.
Turning to `O=C(Nc1ccc(S(=O)(=O)N2CCCC2)cc1)C1CCCN1C(=O)c1cccs1` (stereo not shown), the “hERG current change (%, negative = inhibition) at 10uM” value is 0.837%.
In the case of `Cc1ccc(NC(=O)c2ccc(NCCN)c([N+](=O)[O-])c2)cc1Cl` it was -14.3%; in that of `COc1cc2c(cc1OC)[C@@]13CCN4CC5=CCO[C@H]6CC(=O)N2[C@H]1[C@H]6[C@H]5C[C@H]43`, -8.03%.
Consider `CCOC(=O)C1(CCCc2ccccc2)CCN(C(=O)CCOC)CC1`, for which the “hERG current change (%, negative = inhibition) at 10uM” value is reported as -46.8%.
In the case of `O=C(NCc1ccc(Cl)cc1)C(=O)Nc1nccs1`, the “hERG current change (%, negative = inhibition) at 10uM” value was determined as 20.7%.
In the case of `NNC(=O)CN1C(=O)CN=C(c2ccccc2)c2cc(Br)ccc21` it was -5.51%; in that of `Cc1ccccc1OCCOCCN1CCCCCC1.O=C(O)C(=O)O`, -29.3%; in that of `O=C(NC(=S)Nc1ccc(CN2CCOCC2)cc1)c1ccc(-c2cccc(Cl)c2)o1`, 7.11%.
As for `O=C(N/N=C/c1cc(O)ccc1[N+](=O)[O-])c1ccc2c(c1)OCCO2`, the “hERG current change (%, negative = inhibition) at 10uM” value is given as -2.12%.
Take `COc1cccc(CN(C)Cc2nc3cc(C(F)(F)F)ccc3c(=O)[nH]2)c1`: the “hERG current change (%, negative = inhibition) at 10uM” value is reported as -3.19%.
For `COc1ccc(C)cc1S(=O)(=O)NCC(c1cccnc1)N1CCc2ccccc2C1` (stereo not shown), the “hERG current change (%, negative = inhibition) at 10uM” value was -25.3%.
Consider `O=C(Cn1nc(Cc2cccnc2)c2ccccc2c1=O)NCC1CCCO1` (stereo not shown), for which the “hERG current change (%, negative = inhibition) at 10uM” value turned out to be 9.7%.
`COC(=O)c1ccc(CSc2nc3cc(Cl)ccc3s2)o1`: the “hERG current change (%, negative = inhibition) at 10uM” value is 9.32%.
In the case of `COc1ccc(CNC(=O)[C@H](Cc2c[nH]c3ccccc23)NC(=O)[C@@H]2Cc3ccccc3CN2)cc1`, the “hERG current change (%, negative = inhibition) at 10uM” value was -53.9%.
Take `Cc1c(C=O)c2ccccc2n1Cc1ccc(F)cc1`: the “hERG current change (%, negative = inhibition) at 10uM” value was -43.1%.
As to `O=C(CSc1nc(-c2ccccc2)cs1)Nc1nccs1`, the “hERG current change (%, negative = inhibition) at 10uM” value is -8.07%.
On to `O=C(c1ccc(Br)cc1)N1CCC(C(=O)N2CCN(Cc3ccccc3)CC2)CC1`, for which the “hERG current change (%, negative = inhibition) at 10uM” value is given as -60.1%.
